ELG1 repair inh: qHTS screen for small molecules that inhibit ELG1-dependent DNA repair in human embryonic kidney (HEK293T) cells expressing luciferase-tagged ELG1; 330,000 compounds, 2.3% hits; HEK293T ELG1-luciferase reporter, luminescence, 16 h; DNA damage induced by 5-fluorouridine; Potency, µM (doses to about 46.1 µM), for the others: at the highest dose activity change, negative = inhibition, most hits filed as inhibitors; further: potency means the concentration at half of the fitted maximal effect; nearly all actives have a fitted effect of over 55% in size
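5-Fluorouridine DNA damage + compound/DMSO, 2,000 cells/well, 16 h, 37 °C/5% CO2. ONE-Glo, 30 min RT, luminescence. Readout = decrease in reporter signal.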
TDP1 cell noCPT: qHTS for Inhibitors of human tyrosyl-DNA phosphodiesterase 1 (TDP1): qHTS in cells in absence of CPT; DT40 Tdp1-/- hTDP1 cells, no CPT, ATP luminescence, 48 h; Potency, µM (titrated, usually from 46.2 µM), for inactives: top-dose activity change, negative = growth inhibition, most hits filed as inhibitors; 420,000 compounds, 15% hits; further: potency means the concentration at half of the fitted maximal effect; nearly all actives have a fitted effect of over 55% in size
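Seeded 400 DT40-hTDP1 cells/well (vehicle DMSO, no 20 nM CPT); pinned compounds; ≥48 hr at 37 °C; CellTiter-Glo luminescence as viability measure.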
HT1080 IDH1KD tx: qHTS for induction of synthetic lethality in tumor cells producing 2HG: qHTS for the HT-1080-IDH1KD cell line. 360,000 compounds, 2% hits. Potency, µM (titrated, usually from 46.1 µM), inactives show at the highest dose activity, negative = toxicity, hits mostly cytotoxic. HT-1080 IDH1 knockdown viability, ATP luminescence, 48 h;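 further: potency means the concentration at half of the fitted maximal effect; 0% = DMSO wells and -100% = cell-free medium wells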
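Cytotoxicity counter-line: IDH1KD HT-1080, 48 h, CellTiter-Glo. Curves classed by r2, magnitude and activity.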
HT1080NT lethal: qHTS for induction of synthetic lethality in tumor cells producing 2HG: qHTS for the HT-1080-NT fibrosarcoma cell line | Potency, µM (highest dose often 46.1 µM), inactives show at the top dose activity, negative = less viability, usual class: cytotoxic | HT-1080-NT fibrosarcoma viability, CellTiter-Glo ATP luminescence, 48 h | 360,000 compounds, 1.6% hits | AID 686970, 2013;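 further: NT is the 2HG producing partner of a matched IDH1 knockdown line; potency means the concentration at half of the fitted maximal effect; 0% = DMSO-treated cells and -100% = media-only wells without cells; nearly all actives have a fitted effect of over 55% in size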
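A 48-hour cytotoxicity screen used HT-1080-NT cells plated 2 hours before compound delivery. ATP-based CellTiter-Glo luminescence measured viability, normalized to DMSO and no-cell controls.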
TDP1 cell CPT: qHTS for Inhibitors of human tyrosyl-DNA phosphodiesterase 1 (TDP1): qHTS in cells in presence of CPT. chicken DT40 Tdp1-/-;hTDP1 cells + 20 nM CPT, ATP luminescence, 48 h. 420,000 compounds, 12% hits. Potency, µM (highest dose often 46.2 µM), without a hit: top-dose activity change, negative = growth inhibition, most hits filed as inhibitors; further: potency means the concentration at half of the fitted maximal effect; nearly all actives have a fitted effect of over 55% in size
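Cell growth measured by CellTiter-Glo luminescence after a minimum 48 h, 37 C compound exposure with 20 nM CPT in Tdp1-knockout DT40 cells stably expressing hTDP1, seeded 400/well; qHTS titration format.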
IL1B secr inh: qHTS for Inhibitors of Inflammasome Signaling: IL-1-beta AlphaLISA Primary Screen; THP-1 LPS/ATP IL-1B secretion, AlphaLISA, 16 h; hits give low values; activity change, % at 57.5 µM; 360,000 compounds, 4.7% hits; AID 743279, 2014; in the data active means activity change below about -50%; inconclusive means mostly about -30% to -49%
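THP-1 cells pretreated 1 hr with compounds (up to 57.5 uM final), then stimulated with LPS (250 ng/mL final) plus ATP (1.25 mM final); secreted IL-1B measured by AlphaLISA after 16 hr, decreased signal indicating inhibition.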
* marks the source's active call; other numbers are inactive results; [ ] = remark or other dose. This is a sample that favours compounds with a hit; in the whole collection about 19% have one here. Unless noted, the call rests on the fitted dose curve; in most records, active means well fitted curve in the direction sought with a large enough effect; inconclusive means small, poorly fitted or top-dose-only effect, or another doubt; inactive means no such curve, though single readings can be large; an effect the other way counts as inactive or inconclusive. Unless noted, on the % scale 0 is the no-effect control and ±100 the full control effect.

What do the screens show for `COc1cc(OC)c(N(C)C(=O)c2sc3nc4n(c(=O)c3c2C)CCCCC4)cc1Cl`?
TDP1 cell noCPT: -2.4%; TDP1 cell CPT: 16.7%

How did Cc1cc(Cl)ccc1C(O)c1ncc(-c2ccc(F)cc2)[nH]1 (configuration not stated) do in these assays?
TDP1 cell noCPT: inconclusive; HT1080 IDH1KD tx: 20.6µM*; HT1080NT lethal: inconclusive; TDP1 cell CPT: inconclusive; IL1B secr inh: -13.6

Results for COc1ccccc1C(=O)Nc1ccccc1SC(=O)c1ccccc1OC ?
ELG1 repair inh: inconclusive; TDP1 cell noCPT: 2.59µM*; HT1080 IDH1KD tx: inconclusive; HT1080NT lethal: 18.4µM*; TDP1 cell CPT: 2.59µM*; IL1B secr inh: -2.9

Results for CN(Cc1cn(C)c2ccccc12)C(=S)Nc1cc(F)cc(F)c1 ?
ELG1 repair inh: -5.1%; TDP1 cell noCPT: inconclusive; HT1080 IDH1KD tx: 0.0%; HT1080NT lethal: 1.2%; TDP1 cell CPT: -25.4%; IL1B secr inh: -14.3

What do the screens show for `COc1ccc(CN2CC(=O)N(c3ccccc3OC)C2=S)cc1OC`?
ELG1 repair inh: -5.5%; TDP1 cell noCPT: -15.7%; HT1080 IDH1KD tx: -6.2%; HT1080NT lethal: 0.0%; TDP1 cell CPT: -27.0%; IL1B secr inh: 25.4

What do the screens show for `O=C(c1ccccc1)C(CCc1ccccn1)CCc1ccccn1`?
TDP1 cell noCPT: 16.4µM*; HT1080 IDH1KD tx: -2.6%; HT1080NT lethal: -2.2%; TDP1 cell CPT: inconclusive; IL1B secr inh: -15.9

How did O=C(NC1(Cc2ccccc2)CCN(CCc2cccs2)C1=O)c1ccccc1 (configuration not stated) do in these assays?
ELG1 repair inh: inconclusive; TDP1 cell noCPT: inconclusive; HT1080 IDH1KD tx: 2.9%; HT1080NT lethal: -9.1%; TDP1 cell CPT: 25.9µM*; IL1B secr inh: -13.4

How did COc1ccc(CCNC(=O)C2CC(c3ccc(C(F)(F)F)cc3)=NO2)cc1 (configuration not stated) do in these assays?
ELG1 repair inh: -2.1%; TDP1 cell noCPT: 14.6µM*; HT1080 IDH1KD tx: 6.4%; HT1080NT lethal: 11.4%; TDP1 cell CPT: inconclusive; IL1B secr inh: 4.6

What do the screens show for `COCCN(Cc1ccc(C)c(Br)c1)S(=O)(=O)c1ccc2[nH]c(=O)ccc2c1`?
TDP1 cell noCPT: inconclusive; TDP1 cell CPT: -18.1%

What do the screens show for `CNc1ccc(-c2cccc(C#N)c2)cn1`?
TDP1 cell noCPT: 0.7%; HT1080 IDH1KD tx: 0.5%; HT1080NT lethal: inconclusive; TDP1 cell CPT: 5.8%; IL1B secr inh: -6.2

How did O=C(CN1C(=O)c2ccccc2C1=O)Nc1cccc2cccnc12 do in these assays?
ELG1 repair inh: 16.5%; TDP1 cell noCPT: -19.3%; HT1080 IDH1KD tx: 3.6%; HT1080NT lethal: -0.6%; TDP1 cell CPT: -2.5%; IL1B secr inh: 39.3

What do the screens show for `Cc1ccc(Cn2c(CN3CCC(C(=O)NCC(C)c4ccccc4)CC3)cc3ccccc32)cc1` (configuration not stated)?
TDP1 cell noCPT: 25.9µM*; TDP1 cell CPT: inconclusive

Results for Cc1ccc(NC(=O)c2cccc(Cl)c2)nc1 ?
ELG1 repair inh: inconclusive; TDP1 cell noCPT: -26.3%; HT1080 IDH1KD tx: -2.4%; HT1080NT lethal: -1.8%; TDP1 cell CPT: -25.4%; IL1B secr inh: -7.2

How did CSc1ccccc1C(=O)C1CCCN(S(=O)(=O)c2c(C)noc2C)C1 (configuration not stated) do in these assays?
ELG1 repair inh: -10.3%; TDP1 cell noCPT: inconclusive; HT1080 IDH1KD tx: -2.5%; HT1080NT lethal: -13.4%; TDP1 cell CPT: inconclusive; IL1B secr inh: 4.5

What do the screens show for `COc1cc(OC)cc(C(=O)Nn2cc(C(=O)Nc3ccccc3F)c3ccccc3c2=O)c1`?
ELG1 repair inh: inconclusive; TDP1 cell noCPT: inconclusive; HT1080 IDH1KD tx: -10.7%; HT1080NT lethal: -15.0%; TDP1 cell CPT: 23.1µM*; IL1B secr inh: -8.4

Results for CC(=O)NCCNc1nc(-c2cccnc2)nc2ccccc12 ?
TDP1 cell noCPT: -7.1%; TDP1 cell CPT: -1.5%

What do the screens show for `CCCc1ccc(O)c(N=Cc2cc(Br)cc(OCC)c2O)c1`?
ELG1 repair inh: inconclusive; TDP1 cell noCPT: 2.59µM*; HT1080 IDH1KD tx: 23.1µM*; HT1080NT lethal: inconclusive; TDP1 cell CPT: 3.66µM*; IL1B secr inh: 108.0

What do the screens show for `COC(=O)C1=C(C)N=c2s/c(=C/c3ccoc3)c(=O)n2C1c1ccccc1` (configuration not stated)?
TDP1 cell noCPT: inconclusive; HT1080 IDH1KD tx: -1.9%; HT1080NT lethal: -1.3%; TDP1 cell CPT: 23.1µM*; IL1B secr inh: -1.3

How did O=C(NCc1noc2ccccc12)Nc1ccc(F)cc1F do in these assays?
TDP1 cell noCPT: -68.9%; TDP1 cell CPT: 16.4µM*

Results for Cc1cc(Br)ccc1Nc1nc(N)nc(N)c1N=O ?
TDP1 cell noCPT: inconclusive; HT1080 IDH1KD tx: -4.3%; HT1080NT lethal: -6.5%; TDP1 cell CPT: 10.3µM*; IL1B secr inh: inconclusive

Results for CCc1nc(SCC(=O)N2CCc3cc(OC)c(OC)cc3C2)c(C#N)cc1C ?
TDP1 cell noCPT: inconclusive; HT1080 IDH1KD tx: 1.9%; HT1080NT lethal: 0.6%; TDP1 cell CPT: inconclusive; IL1B secr inh: -1.2

What do the screens show for `COc1cc(C(=O)NNC(=O)C2CCC2)cc(OC)c1OC`?
ELG1 repair inh: -4.7%; TDP1 cell noCPT: 10.1%; HT1080 IDH1KD tx: 7.1%; HT1080NT lethal: 5.3%; TDP1 cell CPT: -10.5%; IL1B secr inh: 7.7

Results for Cc1cccc(C)c1Nc1nn2c(=O)c3cc4c(cc3nc2s1)OCO4 ?
TDP1 cell noCPT: inconclusive; TDP1 cell CPT: -7.5%

Screens from PubChem BioAssay.
